Test results reported in the supplement of paper PMC4188521.

compound: CCc1cnn2c(NCc3ccc[n+]([O-])c3)cc(N3CCCC[C@H]3CCO)nc12 [dinaciclib]; assay: cell viability remaining relative to DMSO control; higher = less cytotoxic (more viable cells); conditions: 100 nM; 24 h
Description: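 Solid tumor cell lines were treated with dinaciclib (100 nM) for 24 hr. Viability was measured by CellTiter-Glo ATP luminescence and expressed as % of DMSO-treated control wells (mean of 2-6 plates, triplicate wells per plate).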

First: TOV21G
Second: H441
The cell viability remaining of the first is lower: 66.7% for the first, 73.4% for the second.

Compared with SW1573, SKNAS is lower in cell viability remaining: 99% for the first, 35% for the second.

Going from COLO800 to CALU6, the cell viability remaining rises from 36.9% to 58.4%.

Going from OV90 to CHAGOK1, the cell viability remaining falls from 99.8% to 52.5%.

Compared with RKN, COLO679 is higher in cell viability remaining: 55.6% for the first, 68.6% for the second.

First: LS180
Second: SKMEL28
The cell viability remaining of the first is higher: 85.7% for the first, 56.2% for the second.

Going from COLO684 to SJRH30, the cell viability remaining falls from 85.6% to 12%.

First: H292
Second: CAL27
The cell viability remaining of the first is higher: 51.5% for the first, 11.2% for the second.

Going from DBTRG05MG to CALU1, the cell viability remaining falls from 81.7% to 78.1%.

First: H2052
Second: SW1271
The cell viability remaining of the first is higher: 91.9% for the first, 80.7% for the second.

Going from SW1417 to HS934T, the cell viability remaining rises from 83.7% to 124%.

First: SW1783
Second: SU8686
The cell viability remaining of the first is higher: 72.9% for the first, 48.9% for the second.

First: 59M
Second: HOS
The cell viability remaining of the first is higher: 73.2% for the first, 36.2% for the second.

Compared with H661, SKMES1 is higher in cell viability remaining: 34.6% for the first, 53.9% for the second.

Going from H226 to 22RV1, the cell viability remaining falls from 56.1% to 50.2%.

Compared with HLE, HS600T is higher in cell viability remaining: 37.7% for the first, 93.8% for the second.

Compared with HS895T, TYKNU is lower in cell viability remaining: 92.4% for the first, 83.8% for the second.

First: VCAP
Second: RMUGS
The cell viability remaining of the first is lower: 37.8% for the first, 62% for the second.

First: KATOIII
Second: H522
The cell viability remaining of the first is higher: 87.5% for the first, 80.6% for the second.

Compared with 786O, RL952 is lower in cell viability remaining: 44.3% for the first, 33.4% for the second.
